Compound activity as filed in PubChem BioAssay.
Rows were chosen to be rich in hits. Some 15% of all compounds tested hit in one or more screens of this group.
HCMV inh: human cytomegalovirus inhibition. HFF cells, HCMV-luciferase reporter, 72 h; active compounds read low. activity change, negative = inhibition, % at 57.5 µM. 410,000 tested, 4.5% active. AID 1259415; in the data active = activity change below about -60%; inconclusive = no clear call, values can overlap the other calls; inactive = above about -39%; note: % is set by controls: 0 for no effect and ±100 for the full control effect
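Screen run at 2 compound doses on HFFs infected with reporter HCMV, MOI 1 PFU/cell. Luciferase activity from cell lysates at 72 h post infection gave inhibition relative to buffer-only and Salinomycin wells.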
Pf growth 96h: P. falciparum growth inhibition at 96 hours. AID 504834. 320,000 tested, 6.9% active. Potency, µM (highest dose often 28.7 µM), for inactives: at the highest dose activity change, negative = inhibition, most hits filed as inhibitors. P. falciparum luciferase reporter growth, 96 h; note: potency is the fitted concentration of half-maximal effect; % is set by controls: 0 for no effect and ±100 for the full control effect
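Two-generation exposure (96 h) targets delayed-death phenotype. Reporter parasites carrying integrated firefly luciferase, in red cells at 2% hematocrit and 0.05% parasitemia final, kept at 37 C, 5% CO2; luminescence loss indicates inhibition.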
SARS PLP yeast: SARS-CoV PLP inhibition in yeast | S. cerevisiae expressing SARS-CoV PLpro, growth rescue | Potency, µM (doses to about 32.9 µM), inactives show at the top dose activity, positive = growth rescue, hits mostly activators | AID 485353 | 330,000 tested, 0.19% active; calls by dose curve; note: potency is the fitted concentration of half-maximal effect; 0% is about no effect; nearly all actives have a fitted effect of over 55% in size
Pf growth 48h: inhibits P. falciparum growth in the first generation, 48 h | P. falciparum luciferase growth in erythrocytes, 48 h | Potency, µM (doses to about 28.7 µM), inactives show at the highest dose activity change, negative = inhibition, hits mostly inhibitors | 310,000 tested, 5.9% active; note: potency is the fitted concentration of half-maximal effect; % is set by controls: 0 for no effect and ±100 for the full control effect
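A one-generation exposure of luciferase-tagged malaria parasites in RPMI 1640/Albumax erythrocyte culture, 37 C and 5% CO2. Inhibition is inferred from decreased luminescence after adding detection reagent.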
Sm TGR block: blocks Schistosoma mansoni thioredoxin glutathione reductase. purified TGR, DTNB reduction, TNB absorbance 405 nm. Q962Y6. 360,000 tested, 3% active. Potency, µM (doses to about 114 µM), for the others: at the top dose activity change, negative = inhibition, usual class: inhibitors; note: potency is the fitted concentration of half-maximal effect; % is set by controls: 0 for no effect and ±100 for the full control effect; nearly all actives have a fitted effect of over 60% in size
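TGR 20 nM + NADPH 100 uM (dispensed conc.), cpd preinc 15 min RT; start with NADPH (500 uM addition) then DTNB (15 mM addition). Kinetic TNB absorbance, 405 nm filter. Four-parameter Hill fit across titration.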
HCV inhibitor: HCV inhibition; Huh7.5.1 HCVcc-Cre infection, luciferase reporter, 44 h; Potency, µM (top dose mostly 41.8 µM), without a hit: top-dose activity change, negative = inhibition, hits mostly inhibitors; 340,000 tested, 3.4% active; note: potency is the fitted concentration of half-maximal effect; % is set by controls: 0 for no effect and ±100 for the full control effect
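A cell-based infection assay in which seeded cells (1,000 per well) receive test compound after 4 h, are inoculated with HCVcc-Cre at approximately 0.5 moi, and are incubated 44 h before luminescence detection.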
* marks the source's active call; other numbers are inactive results; ? = inconclusive; / = not tested or not shown. Unless noted, calls come from the whole dose curve; as a rule, active = well fitted curve in the direction sought with a large enough effect; inconclusive = small, poorly fitted or top-dose-only effect, or another doubt; inactive = no such curve, though single readings can be large; an effect the other way counts as inactive or inconclusive.

SMILES	HCMV inh	Pf growth 96h	SARS PLP yeast	Pf growth 48h	Sm TGR block	HCV inhibitor
CCN(c1ccc(NC(=O)CN2C(=O)NC3(CCOc4ccccc43)C2=O)cc1)C(C)C (stereo unspecified)	1	/	-1%	-5%	-10%	?
Cc1nn(-c2ccccc2)c(Cl)c1CN(C(=O)CCl)c1cccc2ccccc12	-99*	?	-46%	3.7µM*	?	?
Cc1ccc(C)c(S(=O)(=O)NCc2ccc(C(=O)N3CCCCCC3)cc2)c1	?	7.4µM*	7%	?	-10%	-5%
CC1(OC(=O)c2cccs2)C(=O)C=C2C=C3CCCN3C=C2C1=O (stereo unspecified)	/	42%	-2%	62%	35µM*	-6%
c1ccc(-c2csc(Nc3ncccn3)n2)cc1	82	?	-4%	302%	0%	-1%
CC(C)Oc1ccc(C(=O)NC(Cc2c[nH]c3ccccc23)C(=O)NN)cc1 (stereo unspecified)	0	22%	-1%	16%	-2%	13%
COc1cc(Cl)c(C)cc1NC(=O)CN(C)Cc1cccc(OC)c1OC	2	-37%	-8%	?	10%	10µM*
CN1CCc2nc3ccc(Cl)cc3c(-c3ccccc3Cl)c2C1	-27	?	-14%	?	7%	-25%
CCOc1ccccc1NC(=O)CN(C)S(=O)(=O)c1ccc2nc(C)sc2c1	4	/	/	/	-4%	/
CC(=O)c1sc(NC(=O)C2CC(=O)N(Cc3ccco3)C2)nc1-c1ccccc1 (stereo unspecified)	-14	-1%	-4%	?	-17%	1%
O=C(Nc1ccc(Oc2ccc(NC(=O)c3ccco3)c(NC(=O)c3ccco3)c2)cc1)c1ccco1	?	-30%	-2%	?	-21%	25µM*
O=C(Nc1cccnc1)c1ccc(Cl)c(S(=O)(=O)N2CCc3ccccc32)c1	?	3.7µM*	-2%	2.6µM*	2%	-29%
COc1ccc(N2CCc3c(C)nc4c(OC)cc(OC)cc4c32)cc1	-108*	?	-1%	?	7%	13µM*
COc1ccc(Nc2ncc(C(=O)N3CCC4(CC3)OCCO4)c3ccccc23)cc1	-76*	49%	5%	-4%	-16%	-6%
c1ccc(CNc2c3c(nc4ccccc24)CCC3)cc1	?	-14%	0%	?	0%	?
CCOc1ccc(C(=O)N[C@H](C(=O)Nc2cccc(S(=O)(=O)N3CCCCC3)c2)C(C)C)cc1	-38	10µM*	1%	?	3%	?
Cc1cccc(-n2c(SCC(=O)Nc3ccccc3Cl)nc3n[nH]c(C)c3c2=N)c1	-62*	/	/	/	7%	/
CCOc1cc(NCc2ccccc2)c2ncn(C(C)C)c2c1	11	/	/	/	/	2.5µM*
Cc1cccc(C(=O)Nc2cc3c(cc2N2CCCCC2)n(C)c(=O)c(=O)n3C)c1	-6	/	/	/	4%	/
O=C(NCCC1=CCCCC1)C1CCC(CNc2c(N3CCCCC3)c(=O)c2=O)CC1 (stereo unspecified)	0	?	-2%	9.3µM*	3%	8%
COc1ccc(C(=O)NC(=S)Nc2ccc(CN3CCOCC3)cc2)cc1OC	-10	-12%	0%	-12%	20µM*	-30%
CCN(CC)CCNCc1cc(Cl)ccc1OCc1ccccc1F	-20	0%	-1%	5.9µM*	/	-44%
O=C1CC(N2CCC(O)(c3ccc(Cl)cc3)CC2)C(=O)N1Cc1ccc(N2CCCC2=O)cc1 (stereo unspecified)	-23	/	0%	9.3µM*	32µM*	?
COc1ccccc1CNc1ccc(-c2nc(C)no2)cc1[N+](=O)[O-]	33	/	/	/	-2%	/
COc1ccc(C(=O)Oc2c(Sc3ccc(Cl)cc3)c(C)nn2C(C)(C)C)cc1OC	-28	/	/	/	6%	/
CCOCCCn1c(=S)[nH]c2cc(C(=O)NC3CCCC(C)C3C)ccc2c1=O (stereo unspecified)	?	?	0%	13%	-9%	-5%
COc1ccc(-c2cccc(-c3cc(=O)oc4ccc(C(C)(C)C)cc34)c2)cc1	-2	/	-4%	/	/	1%
